Measurements from PubChem BioAssay AID463173 (ICCB-Longwood Screening Facility, Harvard Medical School, 2010).
In all, about 52,000 compounds went through this assay and about 1,700 (3.3%) were called active. Cut-off read from the data, not from the text of the source: active = survival mostly below about 52% (no sharp cut-off); inactive = mostly above about 56%. This excerpt belongs to a sample that is enriched for actives.

Each molecule was assayed on Wild type (assay: growth inhibition of S. aureus wild type versus tarO mutant, primary screen, teichoic acid synthesis inhibitors, RN4220, OD600 (AID 463173)). Conditions: S. aureus RN4220 wild type/DeltatarO growth, OD600, 18 h, active compounds read low, screened at 18.75 µg/mL (by protocol).

SMILES | survival
COCCNC(=O)CN1C(=O)CCn2nc(-c3cn(C)c4ccccc34)cc21 | 64% (inactive)
COc1ccc(C2=NS(=O)(=O)N(C)C(C(=O)NCc3ccccc3)=C2)cc1OC | 102% (inactive)
CNS(=O)(=O)c1cn(CC(=O)N2CCN(c3cc(C)ccc3C)CC2)cc1S(=O)(=O)NC | 83% (inactive)
CCOC(=O)C1CCCN(c2c(C(=O)c3ccc(C)cc3)cnc3ccc(OCC)cc23)C1 (stereo not given) | 2% (active)
COc1ccc2c(c1)c1c(c(=O)n(CCc3ccccc3)c(=O)n1Cc1ccc(Cl)cc1)n2C | 63% (inactive)
Cc1cc(C)cc(NC(=O)N2CCN(c3cc(-c4noc(C)n4)ccc3C)CC2)c1 | 76% (inactive)
O=C(c1ccc(F)cc1)n1nc(-c2ccccc2)nc1NCc1ccco1 | 9% (active)
COc1ccc(Nc2nc(N)nc(CSc3nc4ccccc4s3)n2)cc1 | 35% (inactive)
O=C(Cn1c(=O)n(CCc2ccccc2)c(=O)c2cccnc21)Nc1ccc(F)cc1 | 80% (inactive)
CCOC(=O)c1c(-c2ccccc2)oc2ccc(NS(=O)(=O)c3ccc(C)cc3)cc12 | 28% (inactive)
CCOc1cc(S(=O)(=O)NC2CC2)c(OCC)cc1-n1cnnn1 | 102% (inactive)
Cc1oc(-c2cccc(Cl)c2)nc1CN1CCC(C(=O)NC(C)C)CC1 | 92% (inactive)
O=c1n(Cc2ccc(F)cc2)nc2n1-c1cc(Cl)ccc1OC2 | 76% (inactive)
Cc1ccc(Cl)cc1NC(=O)Nc1cccc(OCc2cc(=O)n3ccccc3n2)c1 | 64% (inactive)
COC(=O)c1c(NC(=O)/C(C#N)=C/c2ccccc2)sc2c1C(C(=O)OC)CC2 (stereo not given) | 82% (inactive)
CCn1c(=O)c2cc(C(=O)NCc3ccc(F)cc3Cl)sc2c2ccccc21 | 81% (inactive)
CCN(CC)c1cc(C)c2cc(NC(=O)/C=C/c3ccc(C)cc3)ccc2n1 | 68% (inactive)
CCOC(=O)c1cnc2ccc(C(=O)OC)cc2c1Nc1ccc(OCc2ccccc2Cl)cc1 | 129% (inactive)
Cc1ccc(C(=O)Nc2nnc(S(=O)(=O)N3c4ccccc4CC3C)s2)cc1 (stereo not given) | 38% (inactive)
CCn1c(=O)c2cc(C(=O)N(CCN(C)C)Cc3ccccc3)sc2c2ccccc21 | 75% (inactive)
COc1cccc(NC(c2nnc(-c3ccccc3)o2)c2ccc(F)cc2Cl)c1 (stereo not given) | 56% (inactive)
CSc1nc2sc3c(c2c(=O)n1-c1ccccc1C)CCCC3 | 99% (inactive)
COC(=O)c1cc2oc(C)cc2n1Cc1c(C)cc(C)cc1C | 33% (inactive)

SMILES | survival
Cc1cccc(NC(=O)Cn2c(=O)oc3cc(S(=O)(=O)NCc4ccccc4)ccc32)c1 | 92% (inactive)
COc1ccccc1-c1c(C)nn2c(N3CCN(c4ccccc4)CC3)cc(C)nc12 | 70% (inactive)
Cc1ccc2nc(NC(=O)CSc3nccn3Cc3ccccc3)sc2c1 | 10% (active)
O=S(=O)(c1ccc2nc(N3CCN(c4ccccc4)CC3)ccc2c1)N1CCCCC1 | 1% (active)
O=C(NCCCN1CCN(c2ccccc2F)CC1)c1nnc(Cc2ccc(Cl)cc2Cl)o1 | 77% (inactive)
COC(=O)c1c(NC(=O)c2cccs2)sc2c1C(C(=O)OC)CC2 (stereo not given) | 104% (inactive)
CC(C)(C)c1ccc(C(=O)NC2(C(F)(F)F)NC(=O)N(CCc3ccccc3)C2=O)cc1 (stereo not given) | 43% (inactive)
Cc1cccc(NC(=O)CN2C(=O)COc3ccc(S(=O)(=O)Nc4ccccc4)cc32)c1C | 123% (inactive)
CC(=O)N1CCc2c(sc3c2c(=O)n(-c2cc(Cl)ccc2C)c(=O)n3C)C1 | 119% (inactive)
CC(C)c1cc(-c2nc(-c3ccccc3)no2)n[nH]1 | 71% (inactive)
CCCc1oc(C(=O)O)cc1CN1CCOCC1 | 117% (inactive)
COc1ccc(CCNC(=O)Cn2c(-c3ccc(F)cc3)cc(C(C)=O)c2C)cc1OC | 54% (inactive)
Cc1cc(OC(C)C(=O)Nc2sc3c(c2C(N)=O)CCCC3)ccc1Cl (stereo not given) | 82% (inactive)
Cc1oc2ncn(CC(C)C)c(=O)c2c1C(=O)NCCCN(C)Cc1ccccc1 | 76% (inactive)
CCOC(=O)c1c(Oc2ccc(C(C)=O)cc2)nnc(-c2ccccc2)c1-c1ccccc1 | 92% (inactive)
Cc1ccc2[nH]c(CSc3nnc(NC(=O)c4ccc(Cl)cc4)s3)cc(=O)c2c1 | 71% (inactive)
COc1cccc(-c2nc(CS(=O)(=O)CC(=O)NCc3cccc(Cl)c3)c(C)o2)c1 | 82% (inactive)
CCCCCOc1ccccc1Cn1c(=O)oc2ccc(C)cc21 | 15% (active)
COc1ccc(OC)c(C(=O)CC2(O)C(=O)N(Cc3ccccc3C)c3ccccc32)c1 (stereo not given) | 118% (inactive)
COC(=O)c1ccc(NC(=O)CCCC(=O)OCC(=O)c2ccc(Cl)cc2)cc1 | 87% (inactive)
Cc1ccc(S(=O)(=O)Nc2cccc(-c3ccc(N4CCCCC4)nn3)c2)s1 | 64% (inactive)
CCCn1cc(S(=O)(=O)c2ccc(OC)cc2)c(=O)c2cc(F)c(N3CCCC(C)C3)cc21 (stereo not given) | 71% (inactive)
Cc1ccc(C)c(Cn2c(=O)cc(C)c3c(C)nn(C)c32)c1 | 63% (inactive)

SMILES | survival
CCc1ccc(C2=C(C)C(N3CCC(C(=O)NCc4ccccc4)CC3)=NS2(=O)=O)cc1 | 67% (inactive)
CC(C)(C)OC(=O)N1CCC(c2c(C(=O)N3CCN(c4ccccn4)CC3)cnn2-c2ccccc2Cl)CC1 | 53% (inactive)
Cn1cc(-c2cc3n(n2)CCC(=O)N3CCCC(=O)Nc2ccccc2Cl)c2ccccc21 | -6% (active)
CCCCCOc1ccc(Cn2c(=O)oc3ccccc32)cc1 | 120% (inactive)
Cc1cc(C)cc(NCc2nnc3n2CCCCC3)c1 | 85% (inactive)
O=S(=O)(c1ccccc1)c1nnn2c1nc(NCc1ccc(Cl)cc1)c1sccc12 | 88% (inactive)
COc1ccc(-c2nc(-c3ccccc3)c(-c3ccc(F)cc3)[nH]2)c(OC)c1C | 15% (active)
CC1=C(C(=O)Nc2cccc(C(F)(F)F)c2)C2(CCCCC2)OC1=O | 88% (inactive)
CC(C)Oc1ccc(CNC(=O)c2cccc(NC(=O)N3CCSc4ncccc43)c2)cc1 | 79% (inactive)
CC1CCN(c2nc(-c3ccc(C(C)(C)C)cc3)nc3ccccc23)CC1 | 3% (active)
O=C(CSc1n[nH]c(-c2ccccc2)n1)NCCCc1ccccc1 | 69% (inactive)
CCOC(=O)c1c(Oc2ccc(C(=O)OC)cc2)nnc(-c2ccccc2)c1-c1ccccc1 | 87% (inactive)
Cc1cccc(Cn2cccc2CNS(=O)(=O)c2ccccc2F)c1 | -4% (active)
O=C(CSc1nnc(Cn2nnc3ccccc32)o1)N(Cc1ccc(Cl)cc1)c1ccccc1 | 141% (inactive)
O=C(NC1CCCCC1)c1ccco1 | 102% (inactive)
CC(C)C(=O)Nc1ccc2nc(SCCOc3ccccc3)sc2c1 | 93% (inactive)
CCOC(=O)c1ccc(NC(=O)CSc2nc(C)c(Cc3ccccc3)c(=O)[nH]2)cc1 | 80% (inactive)
COC(=O)c1c(NC(=O)CCCOc2cccc(C)c2)sc2c1C(C(=O)OC)CC2 (stereo not given) | -3% (active)
CCOC(=O)c1cc(-c2ccccc2)n(CC(=O)Nc2cc(Cl)c(OC)cc2OC)c1C | 128% (inactive)
O=C(CCSCc1cccc(Cl)c1)NCCc1ccc(Cl)cc1 | 67% (inactive)
CN1C(=O)Cc2cc(S(=O)(=O)CCC(=O)N3CCN(c4cccc(Cl)c4)CC3)ccc21 | 83% (inactive)
CCC(=O)OCCCNc1nc(-c2ccc(Cl)cc2)nc2ccccc12 | -2% (active)
Cc1ccc(C)c(N2CCN(S(=O)(=O)c3cc(C(=O)Nc4cc(Cl)cc(Cl)c4)ccc3F)CC2)c1 | 85% (inactive)

SMILES | survival
COc1cc(/C=C(\C#N)c2nc3ccccc3[nH]2)ccc1OCc1cccc(C(F)(F)F)c1 | 66% (inactive)
Cc1cccc(Cn2c(-c3ccccc3)nc3ccccc32)c1 | 26% (active)
Cc1cccc(N2CCN(c3ccc4cc(S(=O)(=O)N5CCC(C)CC5)ccc4n3)CC2C)c1 (stereo not given) | 129% (inactive)
CCc1cccc(NC(c2ccccc2)c2nnc(-c3ccccc3F)o2)c1 (stereo not given) | 1% (active)
CCn1c2ccccc2c2cc(NC(=O)COc3ccc(C)cc3C)ccc21 | 8% (active)
Cc1ccc2c(CC(=O)N(Cc3ccc(N(C)C)cc3)Cc3ccco3)coc2c1C | 70% (inactive)
COc1cc(C(=O)N2CC(=O)Nc3ccc(C)cc3C2c2ccc(F)cc2)cc(OC)c1OC (stereo not given) | 147% (inactive)
S=c1nc(CNc2ccccc2)[nH][nH]1 | 95% (inactive)
Cc1ccc2nc(N3CCN(c4ccccc4F)CC3)c3nnnn3c2c1 | 76% (inactive)
COc1cccc(-c2cc(C(F)(F)F)nc(-n3nc(C)c(Br)c3C)n2)c1 | 80% (inactive)
C=CCN(CC=C)C(=O)C1CCN(Cc2cc(Br)c(O)c(OC)c2)CC1 | 98% (inactive)
COc1ccc(Nc2oc(/C=C/c3cc(OC)c(OC)c(OC)c3)nc2C#N)cc1 | 78% (inactive)
Cc1ccc(NC(=O)Cc2coc3ccc(C(C)C)cc23)cc1Cl | 53% (inactive)
O=C(Nc1ccccc1)C(Cc1ccccc1)N1Cc2ccccc2C1=O (stereo not given) | 90% (inactive)
O=C(Oc1cccc2cccnc12)c1ccccc1 | 1% (active)
COc1ccc(Cl)c2sc(NC(=O)c3ccc(S(=O)(=O)N4CCCC4)cc3)nc12 | 73% (inactive)
COc1ccc(C)cc1NC(=O)c1cc2c(s1)-c1ccccc1SC2 | 46% (inactive)
CCn1c(CC(=O)Nc2ccccc2)n[nH]c1=S | 107% (inactive)
COc1cccc(N2CCN(C(=O)CCn3nc(C)c(S(=O)(=O)N4CCCC4)c3C)CC2)c1 | 76% (inactive)
COc1ccc(C(=O)NCCn2cc(SCc3cccc(F)c3)c3ccccc32)cc1OC | 68% (inactive)
Cc1ccc(CSc2nnc(-c3ccc(O)cc3)o2)cc1 | 108% (inactive)
